Compound activity: PubChem BioAssay, several laboratories
An excerpt weighted towards active compounds, which were near 3.5% of everything screened.
14-3-3 Bad PPI: disrupts binding of bovine 14-3-3 zeta to phospho-Bad peptide. P63103. 220,000 tested, 0.71% active. inhibition, % at 21.7 µM. TR-FRET 14-3-3zeta/Dy647-pBad peptide displacement, 1 h;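 active = inhibition above about 70%, limit read from the data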
Mcl-1 Bim block: human Bim-Mcl-1 interaction inhibition | AID 1009 | Q07820 | inhibition, % at 10 µM | Bead-based flow cytometry, Bim peptide-Mcl-1 binding | 190,000 tested, 0.1% active; in the data active = inhibition above about 40%
eIF4E 4G PPI: inhibitors of eIF4E and eIF4G interaction in translation initiation | P63073+Q04637 | TR-FRET eIF4E-eIF4GI(517-606) binding, 2 h | inhibition, % at 21.7 µM | 220,000 tested, 0.37% active | AID 782;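 active = inhibition above about 30%, limit read from the data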
Mcl1-Bid inh: disrupts binding of human Mcl-1 to Bid peptide. TR-FRET Mcl-1/Bid-Dy647 peptide binding, 1536-well. inhibition, % at 21.7 µM. 220,000 tested, 0.97% active. AID 1021;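 active = compounds that cut the binding signal by more than half at the single screening dose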;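 also: His-tagged Mcl-1 with europium anti-His antibody binding Bid BH3 peptide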
Mcl1 Noxa PPI: disrupts binding of human Mcl-1 to Noxa peptide | inhibition, % at 21.7 µM | TR-FRET Mcl-1/Noxa peptide binding, 2 h | AID 1022 | 220,000 tested, 1.5% active;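 active = compounds that cut the protein-peptide binding signal by more than 50% relative to plate controls in a single-dose test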;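 also: His-tagged Mcl-1 with rhodamine Noxa BH3 peptide and terbium anti-His antibody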
Hck Nef HTS: human Hck-Nef kinase inhibition; 220,000 tested, 0.68% active; inhibition, % at 20 µM; Recombinant Hck-YEEI plus Nef, Z-Lyte FRET kinase assay; P08631;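 active = Hck-Nef kinase inhibition above about 50%, limit read from the data; inactive = inhibition below that limit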
Numbers stand for hits; [ ] = remark or other dose.

N#CC(C#N)=C1C=CC=CN1/C(=C\c1ccccc1)C(=O)c1cccs1 was read as 14-3-3 Bad PPI inactive, Mcl-1 Bim block inactive, eIF4E 4G PPI inactive, Mcl1-Bid inh inactive, Mcl1 Noxa PPI 63.1 and Hck Nef HTS inactive.
Screening Cc1ccc(SC(C)C(=O)Nc2cccc(N(C)S(C)(=O)=O)c2)cc1 (stereo unspecified) returned 14-3-3 Bad PPI 75, Mcl-1 Bim block inactive, eIF4E 4G PPI inactive, Mcl1-Bid inh inactive, Mcl1 Noxa PPI inactive and Hck Nef HTS inactive.
Screening CC1CCc2c(sc(Nc3nc4c(F)cccc4s3)c2C(N)=O)C1 (stereo unspecified) returned 14-3-3 Bad PPI inactive, Mcl-1 Bim block inactive, eIF4E 4G PPI inactive, Mcl1-Bid inh inactive, Mcl1 Noxa PPI 101 and Hck Nef HTS inactive.
For Cc1ccc2c(c1)C(=O)c1c(C(=O)O)cccc1-2 the results were 14-3-3 Bad PPI inactive, Mcl-1 Bim block inactive, eIF4E 4G PPI inactive, Mcl1-Bid inh inactive, Mcl1 Noxa PPI inactive and Hck Nef HTS inactive.
Screening CCCCc1ccc(NS(=O)(=O)c2cccs2)cc1 returned 14-3-3 Bad PPI inactive, eIF4E 4G PPI inactive, Mcl1-Bid inh inactive, Mcl1 Noxa PPI inactive and Hck Nef HTS inactive.
For CCN1C(=O)N(c2cccc3ccccc23)C(C)=CC1(C)C the results were 14-3-3 Bad PPI inactive, Mcl-1 Bim block inactive, eIF4E 4G PPI inactive, Mcl1-Bid inh inactive, Mcl1 Noxa PPI inactive and Hck Nef HTS inactive.
For O=C(NCCc1ccncc1)Nc1cccc(Cl)c1 the results were 14-3-3 Bad PPI inactive, Mcl-1 Bim block inactive, eIF4E 4G PPI inactive, Mcl1-Bid inh inactive, Mcl1 Noxa PPI inactive and Hck Nef HTS inactive.
Screening O=c1c(OC2OC(CO)C(O)C(O)C2O)c(-c2ccc(O)c(O)c2)oc2cc(O)cc(O)c12 (stereo unspecified) returned 14-3-3 Bad PPI inactive, Mcl-1 Bim block inactive, eIF4E 4G PPI inactive, Mcl1-Bid inh inactive, Mcl1 Noxa PPI inactive and Hck Nef HTS inactive.
For COc1ccc(C(O)c2nccc3cc(OC)c(OC)cc23)cc1OC (stereo unspecified) the results were 14-3-3 Bad PPI 91.9, Mcl-1 Bim block inactive, eIF4E 4G PPI inactive, Mcl1-Bid inh inactive, Mcl1 Noxa PPI inactive and Hck Nef HTS inactive.
For O=C(Nc1ccc(Oc2ccc3c(c2)C(=O)N(c2ccc(O)cc2)C3=O)cc1)c1cccs1 the results were 14-3-3 Bad PPI inactive, Mcl-1 Bim block inactive, eIF4E 4G PPI inactive, Mcl1-Bid inh 66, Mcl1 Noxa PPI inactive and Hck Nef HTS inactive.
O=C(N/N=C/c1ccc(OC(=O)c2cccs2)cc1)c1cccc(F)c1 was read as 14-3-3 Bad PPI 72, eIF4E 4G PPI inactive, Mcl1-Bid inh inactive, Mcl1 Noxa PPI inactive and Hck Nef HTS inactive.
Screening N#Cc1c(NC(=S)NC(=O)c2ccccc2)sc2c1CCC2 returned 14-3-3 Bad PPI inactive, Mcl-1 Bim block inactive, eIF4E 4G PPI inactive, Mcl1-Bid inh inactive, Mcl1 Noxa PPI inactive and Hck Nef HTS inactive.
`CCN(c1ccccc1)S(=O)(=O)c1ccc(Cl)c(NC(=O)CSc2nncs2)c1` gave 14-3-3 Bad PPI inactive, Mcl-1 Bim block inactive, eIF4E 4G PPI inactive, Mcl1-Bid inh inactive, Mcl1 Noxa PPI inactive and Hck Nef HTS inactive.
`Cc1nn(-c2ccccc2)c(Cl)c1C(=O)NCCN(C)C` gave 14-3-3 Bad PPI inactive, Mcl-1 Bim block inactive, eIF4E 4G PPI inactive, Mcl1-Bid inh inactive, Mcl1 Noxa PPI inactive and Hck Nef HTS inactive.
For COc1ccc(CNC(=O)Cc2csc(Nc3nc(=S)[nH]c4ccccc34)n2)cc1 the results were 14-3-3 Bad PPI inactive, Mcl-1 Bim block inactive, eIF4E 4G PPI inactive, Mcl1-Bid inh inactive, Mcl1 Noxa PPI inactive and Hck Nef HTS inactive.
`Cc1nc(NC(=O)c2ccccc2)sc1-c1csc(Nc2ccc(Cl)cc2Cl)n1` gave 14-3-3 Bad PPI 76[fluorescence artefact?], Mcl-1 Bim block inactive, eIF4E 4G PPI inactive, Mcl1-Bid inh inactive, Mcl1 Noxa PPI inactive and Hck Nef HTS inactive.
`Cc1ccc(Cn2cccc(-c3nc4ccccc4s3)c2=O)cc1` gave 14-3-3 Bad PPI inactive, Mcl-1 Bim block inactive, eIF4E 4G PPI inactive, Mcl1-Bid inh inactive, Mcl1 Noxa PPI inactive and Hck Nef HTS 123.
Screening O=C(Nc1cccc(Cl)c1)Nc1nnc(-c2ccncc2)s1 returned 14-3-3 Bad PPI 81, Mcl-1 Bim block inactive, eIF4E 4G PPI inactive, Mcl1-Bid inh inactive, Mcl1 Noxa PPI 91 and Hck Nef HTS 57.
CSc1ccccc1NC(=O)CN(C)CC(=O)Nc1ccccc1F was read as 14-3-3 Bad PPI inactive, Mcl-1 Bim block inactive, eIF4E 4G PPI inactive, Mcl1-Bid inh inactive, Mcl1 Noxa PPI inactive and Hck Nef HTS inactive.
`Cc1cccc2cc(C(c3nnnn3C(C)(C)C)N3CCN(C(=O)c4ccco4)CC3)c(=O)[nH]c12` (stereo unspecified) gave 14-3-3 Bad PPI 79, Mcl-1 Bim block inactive, eIF4E 4G PPI inactive, Mcl1-Bid inh inactive, Mcl1 Noxa PPI inactive and Hck Nef HTS inactive.
Screening N#C/C(=C\c1sc(N2CCOCC2)nc1-c1ccccc1)C(=O)Nc1cccc2ccccc12 returned 14-3-3 Bad PPI inactive, Mcl-1 Bim block inactive, eIF4E 4G PPI 45, Mcl1-Bid inh 57, Mcl1 Noxa PPI inactive and Hck Nef HTS inactive.
Screening C#CCn1cc(/C=N/Nc2nc3ccccc3[nH]2)c2ccccc21 returned 14-3-3 Bad PPI inactive, Mcl-1 Bim block inactive, eIF4E 4G PPI inactive, Mcl1-Bid inh inactive, Mcl1 Noxa PPI inactive and Hck Nef HTS inactive.
`COC(=O)CCC/C=C1\SC[C@@H](NC(=O)c2ccccc2)C1NC(C)=O` (stereo partly specified) gave 14-3-3 Bad PPI inactive, Mcl-1 Bim block inactive, eIF4E 4G PPI inactive, Mcl1-Bid inh inactive, Mcl1 Noxa PPI inactive and Hck Nef HTS inactive.
Screening CC1(C)Cc2ccccc2/C(=C/C(=O)N2CCCCCC2)N1 returned 14-3-3 Bad PPI 74, Mcl-1 Bim block inactive, eIF4E 4G PPI inactive, Mcl1-Bid inh inactive, Mcl1 Noxa PPI inactive and Hck Nef HTS inactive.
Screening CCOc1cc(/C=N/Nc2nc(-c3cccc(S(=O)(=O)N4CCCC4)c3)cs2)ccc1O returned 14-3-3 Bad PPI inactive, Mcl-1 Bim block inactive, eIF4E 4G PPI inactive, Mcl1-Bid inh inactive, Mcl1 Noxa PPI inactive and Hck Nef HTS inactive.
Screening COc1ccccc1N1CCN(/N=C/c2cc(OC)c(O)c(OC)c2)CC1 returned 14-3-3 Bad PPI inactive, Mcl-1 Bim block inactive, eIF4E 4G PPI inactive, Mcl1-Bid inh inactive, Mcl1 Noxa PPI 54 and Hck Nef HTS inactive.
Screening Cc1ccc(NC(=O)CCC(=O)N/N=C/c2cccs2)cc1 returned 14-3-3 Bad PPI 86, Mcl-1 Bim block inactive, eIF4E 4G PPI inactive, Mcl1-Bid inh inactive, Mcl1 Noxa PPI inactive and Hck Nef HTS inactive.
CCN(C(=O)COC(=O)c1ccc(Cl)c(N)c1)C1CCS(=O)(=O)C1 (stereo unspecified) was read as 14-3-3 Bad PPI inactive, Mcl-1 Bim block inactive, eIF4E 4G PPI inactive, Mcl1-Bid inh inactive, Mcl1 Noxa PPI inactive and Hck Nef HTS inactive.
Screening COCCNC(=S)NCCCNc1nc2cc3c(cc2cc1C#N)OCO3 returned 14-3-3 Bad PPI inactive, Mcl-1 Bim block inactive, eIF4E 4G PPI inactive, Mcl1-Bid inh inactive, Mcl1 Noxa PPI inactive and Hck Nef HTS 70.
